± gives the uncertainty stated by the source. The full ranking holds about 9,900 compounds; the median of “viability index relative to DMSO control” is about 1, and the lowest 2% start at about 0.85. The sample holds the lowest values, similar compounds and a random draw of the others, so the mix is not that of the screen.
Tested on: Plasmodium falciparum NF54 stage V gametocytes
Assay: viability index relative to DMSO control (fraction); higher = less gametocyte killing
Details: 2.5 µM, library set: Broad Institute DOS, incubation time: 72 h
Summary of the method: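 P. falciparum NF54 stage V gametocytes in serum-free screening medium (0.75% gametocytemia, 1.25% hematocrit, 10 µl) were incubated with compound at 2.5 µM in 1,536-well plates for 72 hr at 37°C under low oxygen. Then 3 µl of 2.5 µM MitoTracker Red CMXRos plus 0.13% saponin was added for one to two hours. One field per well was imaged, 20–70 µm2 red particles were counted, and the viability index was the count divided by the plate mean of DMSO wells.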

C[C@@H]1CN([C@H](C)CO)S(=O)(=O)c2ccc(C#Cc3cccc(F)c3)cc2O[C@H]1CN(C)S(=O)(=O)c1cn(C)cn1
viability index: 0.803 ± 0.052

CCCC(=O)N1CC[C@@]2(CC1)CN(Cc1ccc(Cl)cc1)[C@H](CO)c1[nH]c3cc(OC)ccc3c21
viability index: 0.873 ± 0.16

C/C=C/c1ccc([C@H]2[C@@H]3CN(C(=O)Nc4ccccc4F)C[C@H]2N3)cc1
viability index: 1.06 ± 0.034

COc1ccc(-c2ccc([C@@H]3[C@@H]4CN(S(=O)(=O)c5ccccc5C)C[C@H]3N4)cc2)cc1
viability index: 0.713 ± 0.11

C[C@H]1CN([C@@H](C)CO)C(=O)Cc2cc(N(C)C)ccc2O[C@@H]1CN(C)C(=O)NC1CCCCC1
viability index: 0.883 ± 0.058

COc1ccccc1NC(=O)N1C[C@@H](O)COC[C@H]2O[C@H](CC(=O)N3CCC(Cc4ccccc4)CC3)CC[C@@H]21
viability index: 1 ± 0.15

Cc1cc(C(=O)Nc2ccc3c(c2)C(=O)N(C)[C@H]2CC[C@H](CC(=O)O)O[C@@H]2CO3)no1
viability index: 0.927 ± 0.12

O=C(Nc1ccc(C(F)(F)F)cc1)N[C@@H]1C=C[C@@H](CC(=O)N2CCCCC2)O[C@H]1CO
viability index: 1.111 ± 0.008

CC(C)(C)[S@](=O)N1Cc2cc(C(=O)NCCc3ccncc3)nc(-c3cccc(-c4cccc(C#N)c4)c3)c2[C@@H]1CCO
viability index: 1.08 ± 0.081

O=C(Nc1cccc(F)c1)N1CCCCN2[C@H](CO)[C@@H](c3ccc(C#Cc4cccnc4)cc3)[C@@H]2C1
viability index: 1.07 ± 0.078

CC(C)(C)[S@@](=O)N1Cc2cc(C(=O)NCCc3ccncc3)nc(-c3cccc(-c4cccc(C#N)c4)c3)c2[C@H]1CCO
viability index: 1.06 ± 0.084

Cc1noc(C)c1NC(=O)N1C[C@@H](O)COC[C@H]2O[C@@H](CC(=O)N[C@@H]3CCN(Cc4ccccc4)C3)CC[C@@H]21
viability index: 0.994 ± 0.052

C[C@@H]1CN([C@@H](C)CO)C(=O)c2c(c3ccccc3n2C)-c2ccccc2CO[C@@H]1CN(C)Cc1cccc(C(F)(F)F)c1
viability index: 0.839 ± 0.039

O=C(CC1CC1)N1CC2(C1)[C@@H](c1ccccc1)[C@H](CO)N2C(=O)c1ccccn1
viability index: 1 ± 0.013

NCC[C@@H]1CC[C@H](NS(=O)(=O)c2ccc(Cl)cc2)[C@H](CO)O1
viability index: 1.08 ± 0.093

O=C(Nc1ccccc1)N1CC(=O)N2[C@H](CO)[C@H](c3ccc(C#CC4CCCCC4)cc3)[C@@H]2C1
viability index: 0.96 ± 0.031

O=C(C[C@@H]1CC[C@H]2[C@@H](COC[C@@H](O)CN2C(=O)c2ccccc2F)O1)NCc1ccc(Cl)c(Cl)c1
viability index: 1.09 ± 0.036

C[C@H](NC(=O)C[C@@H]1C=C[C@H](NS(=O)(=O)c2cccc(F)c2)[C@H](CO)O1)c1ccccc1
viability index: 1.08 ± 0.11

CCCNC(=O)N1CC(=O)N2[C@H](CO)[C@H](c3ccc(C#Cc4cccc(OC)c4)cc3)[C@@H]2C1
viability index: 1.02 ± 0.062

N#Cc1cccc(-c2ccc3c(c2)[C@@H]2[C@@H](CCN2S(=O)(=O)c2ccc(F)cc2)[C@@H](CO)N3)c1
viability index: 0.855 ± 0.011

COc1ccc2c3c([C@H](CO)N(Cc4nccs4)C[C@]33CCN(CC4CCCC4)CC3)n(C)c2c1
viability index: 0.841 ± 0.028

C/C=C/c1ccc([C@H]2[C@H]3CNC[C@@H]2N3S(=O)(=O)c2ccccc2C)cc1
viability index: 1.04 ± 0.027

O=C(Cc1cccnc1)N1CC(=O)N2[C@H](CO)[C@H](c3ccc(C#CC4CCCCC4)cc3)[C@H]2C1
viability index: 0.801 ± 0.073

C[C@@H]1CN([C@@H](C)CO)C(=O)CCCn2nncc2CO[C@H]1CN(C)S(=O)(=O)c1cn(C)cn1
viability index: 1.07 ± 0.065

COc1ccccc1-c1ccc2c(c1)[C@H]1[C@H](CCN1S(=O)(=O)c1ccc(C)cc1)[C@@H](CO)N2
viability index: 0.811 ± 0.098

O=C(Cc1ccncc1)NCC[C@H]1CC[C@H](NS(=O)(=O)c2ccccc2Cl)[C@H](CO)O1
viability index: 1.09 ± 0.031

CN(C)C(=O)c1cccc(-c2ccc3c(c2)[C@H]2[C@H](CCN2Cc2nccs2)[C@H](CO)N3)c1
viability index: 0.818 ± 0.014

Cc1ccccc1-c1ccc2c(c1)O[C@@H](CN(C)C(=O)Nc1ccc(C(F)(F)F)cc1)[C@@H](C)CN([C@@H](C)CO)S2(=O)=O
viability index: 0.838 ± 0.12

COc1cccc(C#Cc2ccc([C@H]3[C@H]4CN(C(=O)Cc5cccnc5)CC(=O)N4[C@H]3CO)cc2)c1
viability index: 1.057 ± 0.0037

CN1c2ccc(-c3ccc(F)cc3)cc2[C@@H]2[C@@H](CCN2C(=O)Cc2cccnc2)[C@@H]1CO
viability index: 1.09 ± 0.061

C[C@H]1CN([C@@H](C)CO)C(=O)c2ccccc2-c2ccccc2CO[C@H]1CN(C)Cc1cccc(C(=O)O)c1
viability index: 0.958 ± 0.034

COCC#Cc1ccc([C@@H]2[C@@H](CO)N3CCCCN(C(=O)NC4CCCC4)C[C@@H]23)cc1
viability index: 1.01 ± 0.02

O=C(CN1CCOCC1)N1CC(=O)N2[C@H](C1)[C@H](c1ccc(C3=CCCCC3)cc1)[C@@H]2CO
viability index: 1.02 ± 0.035

O=C(Nc1ccccc1)N1C[C@@H]2N[C@H](C1)[C@@H]2c1ccc(-c2ccccc2F)cc1
viability index: 1.03 ± 0.08

O=C(C[C@@H]1CC[C@@H]2[C@H](COC[C@@H](O)CN2C(=O)Nc2cccc(F)c2)O1)NCCCN1CCOCC1
viability index: 1.12 ± 0.081

C[C@H](CO)N1C[C@H](C)[C@@H](CN(C)Cc2ccc(Oc3ccccc3)cc2)Oc2c(NC(=O)CCC(F)(F)F)cccc2C1=O
viability index: 0.888 ± 0.11

— the supplement of paper PMC4723716
